Experimental data taken from ChEMBL document CHEMBL4513216, “Probing the Open Global Health Chemical Diversity Library for Multistage-Active Starting Points for Next-Generation Antimalarials” (ACS Infect Dis, 2020).
Screen size: about 68,000 compounds; about 2,700 (4%) showed an effect of 50% or more. Only a selection was taken, and strong results are over-represented in it overall.

Each compound was assayed on Plasmodium berghei (assay: Screen against P. berghei liver stage (PbLuc), transformed with Luciferase, at 2uM). Conditions: tested at 2 uM.
Type: functional, HepG2

SMILES	INHIBITION
CC(CNC(=O)N1CCC(CO)CC1)Cc1cccs1 (configuration not stated)	21.24%
CSc1ccc(CN(C)Cc2noc(C(C)(C)C)n2)cc1	21.28%
COc1cccc(CCNCc2c(C)nn(C)c2N(C)C)c1	67.59%
Cc1ccc(CN2C[C@H]3C[C@H](C(=O)NCC4CC4)N(C)[C@H]3C2)o1	-13.53%
CN(Cc1ccc(F)cc1)CC1(O)CCN(C(=O)c2cccn2C)C1 (configuration not stated)	-12.09%
COCCNc1nc(NCCc2ccccc2)nc2nccnc12	-20.55%
COc1ccc(CC(=O)N2CCCC(n3nc(C)cc3C)C2)cc1 (configuration not stated)	52.87%
Cc1nc(CO[C@@H]2CN(Cc3cccs3)[C@@H]3COC[C@@H]32)cs1	26.01%
Cc1ccc(-c2cc(CS(=O)(=O)NC3CCCNC3=O)on2)cc1 (configuration not stated)	42.79%
COCCNC(=O)Cn1cc(NC(=O)c2ccc(C(C)(C)C)cc2)cn1	-38.81%
CC1CN(C)c2ccccc2CN1C(=O)NCc1ccon1 (configuration not stated)	16.79%
CCN(CC)C(=O)CCc1nc(-c2cnn3c(C)cc(C)nc23)no1	-23.48%
Cc1cccc(C2CC(=O)Nc3c2c(=O)[nH]n3C(C)C)c1 (configuration not stated)	-36.73%
CC1(C)CC1(C(=O)N1CC(c2cccnc2)C1)c1ccc(F)cc1 (configuration not stated)	41.05%
O=C1CC(c2ccccc2)c2c(n3ccsc3nc2=O)N1 (configuration not stated)	73.66%
CCN(C(=O)Nc1cccnc1OC)C1CC1	-14.3%
Cc1cc(NC(=O)C(C#N)Cc2cnn(C)c2C)no1 (configuration not stated)	-11.32%
Cc1cc(-c2nnn(CCNS(C)(=O)=O)n2)ccc1F	69.72%
CCc1ccc(CN2CCCn3c(nc(Cn4ccnc4)cc3=O)C2)o1	54.56%
CC(C)NC(=O)[C@@H]1C[C@@H](N)CN1C(=O)c1cc2c([nH]c1=O)CCCC2	31.65%
O=C(NCCN1CCCCC1)c1scnc1Cl	-9.66%
COCCN1CCC2(CC1)CN(C(=O)Cc1cccnc1)CCO2	35.89%
CCCN(CC(F)F)c1cc(COC)nc2ncnn12	-6.73%
CN(Cc1cn2c(n1)CN(Cc1ccsc1)CC2)Cc1ccco1	-9.48%
CC(NC(=O)NCc1cccnc1N(C)C)c1ccc(F)cc1 (configuration not stated)	59.21%
Cc1occc1C(=O)N1CCC2(CCN(Cc3nccs3)CC2)C1	-114.33%

SMILES	INHIBITION
CC(C)n1cnc2c(N3CCCC3)nc(C3CCNCC3)cc21	14.39%
CNc1nnc(CCn2nc(C)c(Br)c2C)s1	6.05%
COCCN1CCCC1c1ccnc(-c2ccccc2)n1 (configuration not stated)	14.3%
Cc1c[nH]c(C2CCCN(Cc3ccccc3C(=O)O)C2)n1 (configuration not stated)	-2.35%
Cc1ccc(-c2nc(C3CCN(C(=O)c4ccnn4C)CC3)no2)cn1	10.65%
Cc1ncc(CNC(=O)CCc2cccc(F)c2)c(C2CCCN2C)n1 (configuration not stated)	7.21%
O=C(Nc1ccccc1)N1CCC2(CC(=O)N(c3ccsc3)C2)C1 (configuration not stated)	57.31%
CC(=O)N(C)c1nc(CN2CCN(c3nccs3)CC2)cs1	-20.95%
COc1ccc(CNC(=O)NC2CCN(CC3CCCC3)CC2)cn1	-17.01%
Cc1ccccc1-n1nc(C)c(CN(C)C(C)Cc2ccccn2)c1C (configuration not stated)	-74.1%
COC(=O)c1ccc(CN2CCC(c3n[nH]c(C)n3)CC2)s1	-54.89%
CCCN1CCCC2(CCN(S(=O)(=O)c3cccnc3)C2)C1=O (configuration not stated)	11.9%
O=C(NCC(F)(F)F)C1CCC(=O)N(C2CCCC2)C1 (configuration not stated)	9.13%
O=C(N1CCOCC1)N1CCc2ncc(CN3CCCCC3)n2CC1	56.25%
COCCOc1ccccc1C(=O)N1CCCCC1c1nccs1 (configuration not stated)	45.75%
CN(C)c1ccc(C(=O)Nc2ccn(Cc3ccccn3)n2)cn1	-44.17%
COc1ncccc1C(=O)N1CCC(Nc2ccc(C)nn2)CC1	62.13%
CC(C)c1cc(C(=O)N[C@@H]2CC[C@@H](Oc3ccccc3)[C@@H]2O)on1	19.69%
CN(Cc1nnc2n1CCC2)C(=O)Cc1ccc2c(c1)CCC2	-9.49%
CSCC(C)(O)CNc1cccc(F)c1C(C)=O (configuration not stated)	8.75%
CN(C)C(=O)CS(=O)(=O)Cc1ccn(-c2cccc(F)c2)n1	-19.29%
O=C1COC2(CCN(Cc3cccs3)CC2)CN1c1cncnc1	25.58%
CC1CCc2nc(NS(=O)(=O)c3cnn(C)c3)sc2C1 (configuration not stated)	54.52%
O=C(NCCS(=O)(=O)N1CCN(c2ncccn2)CC1)c1ccccc1	30.62%
CC(=O)N1N=C(c2ccccc2)OC1C(=O)NCCc1ccc(C)cc1 (configuration not stated)	34.18%
CCOC(=O)CC(c1ccc(OC)cc1)c1c(O)n[nH]c1C (configuration not stated)	-43.9%
